Source: article PMC4336329 (PLoS ONE, 2015)
Among all 310,000 compounds or so, about 14,000 (4.5%) showed an effect of 50% or more. The effect is printed as a negative number. The entries come from a sample that favours strong results as a whole.

Target: human ether-à-go-go-related gene (hERG) potassium channel (human, UniProt Q12809)
Experiment: primary screen, population patch clamp on CHO cells stably expressing hERG; higher = less effect of the substance
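Also: peak tail current of the secondary pulse compared with the same well before compound.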

human ether-à-go-go-related gene (hERG) potassium channel, sequence (Q12809 whole entry, looked up): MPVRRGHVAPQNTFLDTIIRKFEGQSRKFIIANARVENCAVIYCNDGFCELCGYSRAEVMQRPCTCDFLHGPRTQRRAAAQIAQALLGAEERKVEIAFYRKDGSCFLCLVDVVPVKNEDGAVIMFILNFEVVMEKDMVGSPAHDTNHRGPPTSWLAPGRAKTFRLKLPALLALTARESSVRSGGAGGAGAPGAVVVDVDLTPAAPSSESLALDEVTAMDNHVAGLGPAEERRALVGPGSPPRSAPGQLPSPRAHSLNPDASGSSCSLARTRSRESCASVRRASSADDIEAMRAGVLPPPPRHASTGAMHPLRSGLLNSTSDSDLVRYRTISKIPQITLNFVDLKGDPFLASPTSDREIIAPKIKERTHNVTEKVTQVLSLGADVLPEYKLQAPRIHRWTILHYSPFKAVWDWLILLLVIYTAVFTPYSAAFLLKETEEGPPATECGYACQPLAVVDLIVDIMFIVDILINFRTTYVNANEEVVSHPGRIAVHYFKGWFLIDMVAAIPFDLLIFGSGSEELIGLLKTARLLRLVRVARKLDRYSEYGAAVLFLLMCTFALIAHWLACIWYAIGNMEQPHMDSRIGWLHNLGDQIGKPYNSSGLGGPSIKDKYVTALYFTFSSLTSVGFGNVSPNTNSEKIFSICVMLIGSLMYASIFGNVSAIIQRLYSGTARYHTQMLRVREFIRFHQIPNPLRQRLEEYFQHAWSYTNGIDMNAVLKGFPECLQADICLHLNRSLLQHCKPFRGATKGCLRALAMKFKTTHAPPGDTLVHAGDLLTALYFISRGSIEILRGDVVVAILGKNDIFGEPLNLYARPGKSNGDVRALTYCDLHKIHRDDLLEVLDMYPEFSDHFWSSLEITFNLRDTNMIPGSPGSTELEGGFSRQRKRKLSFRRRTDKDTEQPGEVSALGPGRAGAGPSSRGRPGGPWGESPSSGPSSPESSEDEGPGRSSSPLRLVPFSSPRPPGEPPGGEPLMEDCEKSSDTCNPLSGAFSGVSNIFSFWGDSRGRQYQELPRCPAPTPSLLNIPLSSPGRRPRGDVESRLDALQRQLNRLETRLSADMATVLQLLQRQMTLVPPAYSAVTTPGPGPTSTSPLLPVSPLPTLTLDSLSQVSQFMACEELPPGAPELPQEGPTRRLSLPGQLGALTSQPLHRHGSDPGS

SMILES	hERG current change (%, negative = inhibition) at 10uM [%]
Cc1ccc(S(=O)(=O)N2CCOCC2)cc1NC(=O)Cn1ccsc1=N.Cl	-5.64
COc1ccc(CCn2c(=O)[nH]c3cc(C(=O)NCCN4CCOCC4)ccc3c2=O)cc1OC	0.353
Cl.NCCOc1ccccc1-c1ccccc1	-11.1
CCOc1ccc(C2c3[nH]c4ccccc4c3CCN2Cc2cccn2-c2ncccn2)cc1 (stereo not drawn)	-53.3
CCCCc1ccc(N/C(N)=N/c2nc(C)cc(C)n2)cc1	-70.1
O=C1C(Cc2ccc3[nH]ccc3c2)NC(=S)N1c1ccccc1 (stereo not drawn)	7.61
Oc1cccc(Nc2nc(N3CCOCC3)nc(N3CCOCC3)n2)c1	8.76
CC1CCC2CCCCC2N1C(=O)c1cc([N+](=O)[O-])cc([N+](=O)[O-])c1 (stereo not drawn)	2.18
CC1CCc2sc(C(=O)NCC(c3ccco3)N3CCCCC3)cc2C1 (stereo not drawn)	-30.8
CCCNC(=O)c1cc(Cl)c(NC(=O)C2=C(C)OCCS2)cc1OC	-14.5
NNc1nc(-c2ccccc2Cl)nc2ccccc12	11.1
COc1ccc(S(=O)(=O)N2CCN(C(=O)c3ccc([N+](=O)[O-])o3)CC2)cc1	-51.3
CCOC(=O)Nc1ccc2c(c1)N(C(=O)CN(C)C)c1ccccc1CC2.Cl	-7.94
CCOC(=O)C1CCCN(C(=O)c2ccc(Cn3c(=S)[nH]c4cc(C(=O)OC)ccc4c3=O)cc2)C1 (stereo not drawn)	10.6
O=C1c2ccccc2-c2c1cccc2C(=O)N1CCCCC1	-22.3
NC(=O)CC1Nc2cccc3cccc(c23)NC1=O (stereo not drawn)	8.93
CN=C1S/C(=C\c2ccc(OCC(=O)OC)c(OC)c2)C(=O)N1C	12.6
Cc1ccc(C)c(NC(=O)CN(C)S(=O)(=O)c2ccc(F)cc2)c1	3.47
Cc1c(Cl)cccc1NC(=S)/C(=C(\[O-])c1ccc(Cl)s1)[n+]1ccccc1	3.76
CCOP(=O)(c1ccccc1)c1nc(-c2ccccc2Cl)oc1N1CCCCC1 (stereo not drawn)	-11.4
CC(C)Nc1ccc(Nc2ccnc3cc4ccccc4cc23)cc1	-72.7

SMILES	hERG current change (%, negative = inhibition) at 10uM [%]
O=C(c1nn(Cc2ccccc2)c(=O)c2ccccc12)N1CCN(c2ccccn2)CC1	-66.3
CC1(C)Cc2cccc(OCC(=O)NCc3cccs3)c2O1	-0.101
COc1ccc(-c2ccc3nnc(SCC(=O)NCC4CCCO4)n3n2)cc1 (stereo not drawn)	-9.98
CCOc1ccc(OCC)c(S(=O)(=O)NCc2ccccc2)c1	-10.1
CC(C)[C@H](NC(=O)OCc1ccccc1)C(=O)OCC(=O)Nc1ccc(N2CCOCC2)cc1	-15.1
S=C1SCN(Cc2cccnc2)CN1Cc1cccnc1	-20.9
COc1ccc(C(=O)NCCc2cccc(Cl)c2)cc1OC1CCN(C(C)=O)CC1	-16.1
CCOc1cc(C(=O)Nc2ccc3c4c(cccc24)C(=O)N3CC)cc(OCC)c1OCC	-5.15
NC(=O)C1CCN(C2=C(NS(=O)(=O)c3ccc(Cl)cc3)C(=O)c3ccccc3C2=O)CC1	-38.3
O=c1cccc2n1CC1CC2CN(C(c2ccccc2)c2sc3ncnn3c2O)C1 (stereo not drawn)	15.1
Cn1c(CC(=O)Nc2ccccc2Cl)nnc1SCC(=O)NC1=NCCS1	14.7
COC(=O)c1ccc(-c2noc(CN(C)CC3CCCCO3)n2)cc1 (stereo not drawn)	11.3
COc1ccc(S(=O)(=O)n2cccc2)c(OC)c1	5.65
CN(Cc1ccccc1)C(=O)COC(=O)C1CCN(S(=O)(=O)c2cccs2)CC1	-53.4
Cc1ccc(NC(=O)/C(=C\c2cccs2)NC(=O)c2ccccc2)cc1	-3.84
O=C(/C=C/c1ccco1)N/C(=C\c1ccco1)C(=O)NCCc1nc2ccccc2[nH]1	-22.6
COc1ccc2cc3cc(C(=O)NCc4ccco4)oc3nc2c1	-9.75
COc1ccccc1-n1c(-c2ccccc2)c[n+]2c1CCc1ccccc1-2.[Br-]	-74.1
CCOc1cc(CN2CCN(c3ncccn3)CC2)ccc1OC	-4.8
CCOC(=O)c1cnc2ccc(C(=O)OC)cc2c1NCCN1CCOCC1	-30.2
COc1ccc(C)cc1S(=O)(=O)NCCN1CCOCC1	17.5

SMILES	hERG current change (%, negative = inhibition) at 10uM [%]
CCOC(=O)CSc1n[nH]c(NS(=O)(=O)c2ccccc2C(F)(F)F)n1	-1.78
CN(C)CCCn1cnc2c(c1=N)C(c1ccccc1)c1ccc3ccccc3c1O2 (stereo not drawn)	-75.9
Oc1ccccc1/C=N/c1c(-c2ccco2)nc2ccccn12	-4.17
COc1ccccc1Nc1nc(N)nc(CN2CCN(Cc3ccc4c(c3)OCO4)CC2)n1	-78.1
O=C(CN1CCN(c2ccc(F)cc2)CC1)Nc1ccc(S(=O)(=O)N2CCOCC2)cc1	0.845
COc1ccc2nc(NC(=O)CSCc3c(C)noc3C)sc2c1	1.24
COC(=O)C1=C(c2ccc(OC(F)(F)F)cc2)C[C@@H]2CC[C@H]1N2C(=O)N1CCCCC1	-56.3
Cn1nc(C(=O)N2CCN(c3cccc(Cl)c3)CC2)c2c1-c1ccccc1S(=O)(=O)C2	-53.4
CS(=O)(=O)c1ccc(C(=O)OCC(=O)NC2CCS(=O)(=O)C2)cc1[N+](=O)[O-] (stereo not drawn)	10.3
c1ccc(CC2CCN(c3nnnn3-c3ccccc3)CC2)cc1	-13.1
Cc1ccc(C(=O)Nc2ccc3c(c2)OCO3)cc1Cl	19.7
CC(C)n1c(=NC(=O)c2ccco2)c(C#N)cc2c(=O)n3ccccc3cc21	-52.2
Cl.OC(COCCOc1ccc(Br)cc1)CN1CCCCC1 (stereo not drawn)	-37.1
Cc1ccc(NNC(=O)c2ccno2)c(C)c1	11.1
CCOC(=O)C1CCN(c2cc3c(cc2NC(=O)c2ccccc2Cl)n(C)c(=O)n3C)CC1	-48.8
CCc1nc(Nc2ccc(O)cc2)c2oc3ccccc3c2n1.Cl	-13.6
CN1C(=O)c2ccc(C(=O)Nc3ccccc3O)cc2C1=O	4.6
CC(=O)c1cccc(NC(=O)C2CCN(C(=O)c3ccc([N+](=O)[O-])cc3)CC2)c1	-69.6
Oc1nc(-c2ccc(Br)cc2)n2ccncc12	-8.14
Cc1oc(-c2ccccc2Cl)nc1CN1CCCCC1CO (stereo not drawn)	-20.5
Cc1cc(=O)n2c3ccccc3n(CC(O)CN3CCOCC3)c2c1C#N (stereo not drawn)	17.9
